This note sets out measurements from PubChem BioAssay (NCATS).

Results filed as inconclusive are left out. Values without a mark were called inactive. The source made the active and inactive calls. The call rests on the fitted dose curve; in most records, active means well fitted curve in the direction sought with a large enough effect; inconclusive means small, poorly fitted or top-dose-only effect, or another doubt; inactive means no such curve, though single readings can be large; an effect the other way counts as inactive or inconclusive.
Potency means the concentration at half of the fitted maximal effect.

The first test can be described thus: Viability qHTS for spleen associated tyrosine kinase inhibitor (SYKi) drug resistant MV4-11 cells (AID 1963824). Further: nearly all actives have a fitted effect of over 35% in size. The note with it: SYKi-resistant MV4-11 viability, CellTiter-Glo, 72 h; series mostly up to 45 µM; viability, % of control: at the top concentration. Put shortly:
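SYK-inhibitor-resistant MV4-11 AML cells were seeded at 500 per well onto compound and cultured 72 hours (37 °C, 5% CO2). CellTiter-Glo was then added, and after 10 min at room temperature, luminescence gave viability.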
In general terms: Quantitative high-throughput screening tests each substance at several concentrations.
Consider `Cc1ccc([C@@H]2CC=C(C(=O)O)[C@H](c3ccc(C(C)(C)C)cc3)N2S(=O)(=O)c2ccc(C)cc2)cc1`, for which the Potency is 16.4 µM (active).

On to `C[C@@H]1O[C@@H](O[C@H]2[C@H](OC(=O)[C@]34CCC(C)(C)C[C@H]3C3=CCC5[C@@]6(C)C[C@H](O)[C@H](O[C@@H]7O[C@H](CO)[C@@H](O)[C@H](O)[C@H]7O)[C@](CO)(C(=O)O)C6CC[C@@]5(C)[C@]3(C)C[C@H]4O)OC[C@H](O)[C@@H]2O)[C@H](O)[C@H](O)[C@H]1O[C@@H]1OC[C@@H](O)[C@H](O[C@@H]2OC[C@](O)(CO)[C@H]2O)[C@H]1O` (some centres not stated), for which the Potency was 0.776 µM (active).

In the case of `C=C1C(=C/C=C2\CCC[C@]3(C)[C@@H]([C@H](C)/C=C/[C@@H](O)C4CC4)CC[C@@H]23)C[C@@H](O)C[C@@H]1O`, the Potency is 0.188 µM (active).

Turning to `C[C@@H]1O[C@@H](O[C@H]2[C@H](OC(=O)[C@]34CCC(C)(C)C[C@H]3C3=CCC5[C@@]6(C)C[C@H](O)[C@H](O[C@@H]7O[C@H](CO)[C@@H](O[C@@H]8O[C@H](CO)[C@@H](O)[C@H](O)[C@H]8O)[C@H](O)[C@H]7O)[C@@](C)(CO)C6[C@H](O)C[C@@]5(C)[C@]3(C)C[C@H]4O)OC[C@H](O)[C@@H]2O)[C@H](O)[C@H](O)[C@H]1O[C@@H]1OC[C@@H](O)[C@H](O[C@@H]2OC[C@](O)(CO)[C@H]2O)[C@H]1O` (some centres not stated), the viability, % of control was 108% [at 9.25 µM].

Consider `COc1ccc(N2CCN(C(=O)c3cc4c(s3)-c3ccccc3S(=O)(=O)C4)CC2)cc1`, for which the “viability, % of control” value was 72.4%.

Regarding `COc1ccc(CN2C(=O)C(=O)c3cc(S(=O)(=O)N4CCC[C@H]4COc4cccnc4)ccc32)cc1`, the “viability, % of control” value was 108%.

A short description of another test: Cellular viability qHTS for adrenocortical cancer (ACC) cell line NCI-H295R (AID 1963990). Further: nearly all actives have a fitted effect of over 60% in size.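 On activity change, negative = viability loss: 0% = DMSO only wells and -100% = full killing with cytotoxic reference compound.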 The following applies: CellTiter-Glo ATP luminescence, 48 h; series mostly up to 46.1 µM; activity change, negative = viability loss: at the top concentration. In short, it runs like this:
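IC50 and maximal efficacy derive from four-parameter logistic modelling of titration curves, with reads scaled between DMSO-only wells (0%) and doxorubicin hydrochloride (100% inhibition). Compounds spanned up to 46 uM over 48 h.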
As to `COc1ccc(-c2cc(C(O)C3CCCCN3)c3ccccc3n2)cc1` (configuration not stated), the Potency is 11.2 µM (active).

On to `[2H]c1nc(C)nc([2H])c1-c1cc(NC[C@@H](C)c2cccc3c(C(=O)NC)ccnc23)ncn1`, for which the “activity change, negative = viability loss” value is -21.5%.

On to `Cc1cc(C)cc(OCC2CNC(=O)O2)c1` (configuration not stated), for which the “activity change, negative = viability loss” value was -13.7%.

Regarding `Cc1cc(F)c(C(=O)Nc2cccc(-c3nncn3C(C)C)n2)cc1-n1cnc(C2CC2)c1`, the Potency is 14.1 µM (active).

Regarding `CCCOC(=O)c1ccc(N)cc1`, the “activity change, negative = viability loss” value was 12.4%.

As for `NC(N)=Nc1nc(CSCC/C(N)=N/S(N)(=O)=O)cs1`, the “activity change, negative = viability loss” value is 8.4%.
